# Test results published in ChEMBL document CHEMBL1961873, “Compounds: GSK PKIS; Assays: Nanosyn kinase panel” (2012).
# How the values were obtained:
# [1] = molecular target: RAF proto-oncogene serine/threonine-protein kinase (Homo sapiens) (UniProt P04049); conditions: at 1 µM;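 also: values are the mean percent inhibition of CRAF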
# [2] = molecular target: T1, Interleukin-1 receptor-associated kinase 4 (Homo sapiens) (UniProt Q9NWZ3); conditions: at 0.1 µM
# T1 sequence (whole entry): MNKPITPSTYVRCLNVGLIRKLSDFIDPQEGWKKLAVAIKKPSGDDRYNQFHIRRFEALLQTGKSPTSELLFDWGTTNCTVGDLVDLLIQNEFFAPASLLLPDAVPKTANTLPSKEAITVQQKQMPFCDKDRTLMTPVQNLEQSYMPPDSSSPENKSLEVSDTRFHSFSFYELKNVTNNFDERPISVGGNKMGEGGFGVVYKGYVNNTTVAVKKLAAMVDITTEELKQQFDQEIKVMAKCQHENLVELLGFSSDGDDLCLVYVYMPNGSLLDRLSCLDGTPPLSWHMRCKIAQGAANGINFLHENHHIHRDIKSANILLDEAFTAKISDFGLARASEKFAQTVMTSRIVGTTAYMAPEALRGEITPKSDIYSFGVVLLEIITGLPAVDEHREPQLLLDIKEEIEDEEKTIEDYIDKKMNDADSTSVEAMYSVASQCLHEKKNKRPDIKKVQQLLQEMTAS
# [3] = molecular target: T1, Interleukin-1 receptor-associated kinase 4 (Homo sapiens); conditions: at 1 µM
# [4] = molecular target: Leucine-rich repeat serine/threonine-protein kinase 2 (Homo sapiens) (UniProt Q5S007); conditions: at 0.1 µM
# [5] = molecular target: Leucine-rich repeat serine/threonine-protein kinase 2 (Homo sapiens) (UniProt Q5S007); conditions: at 1 µM
# [6] = system: Leucine-rich repeat serine/threonine-protein kinase 2 (Homo sapiens), Q5S007 [G2019S]; conditions: at 0.1 µM
# [7] = system: Leucine-rich repeat serine/threonine-protein kinase 2 (Homo sapiens), Q5S007 [G2019S]; conditions: at 1 µM
# Sequence of Leucine-rich repeat serine/threonine-protein kinase 2 (Homo sapiens) (Q5S007 whole entry): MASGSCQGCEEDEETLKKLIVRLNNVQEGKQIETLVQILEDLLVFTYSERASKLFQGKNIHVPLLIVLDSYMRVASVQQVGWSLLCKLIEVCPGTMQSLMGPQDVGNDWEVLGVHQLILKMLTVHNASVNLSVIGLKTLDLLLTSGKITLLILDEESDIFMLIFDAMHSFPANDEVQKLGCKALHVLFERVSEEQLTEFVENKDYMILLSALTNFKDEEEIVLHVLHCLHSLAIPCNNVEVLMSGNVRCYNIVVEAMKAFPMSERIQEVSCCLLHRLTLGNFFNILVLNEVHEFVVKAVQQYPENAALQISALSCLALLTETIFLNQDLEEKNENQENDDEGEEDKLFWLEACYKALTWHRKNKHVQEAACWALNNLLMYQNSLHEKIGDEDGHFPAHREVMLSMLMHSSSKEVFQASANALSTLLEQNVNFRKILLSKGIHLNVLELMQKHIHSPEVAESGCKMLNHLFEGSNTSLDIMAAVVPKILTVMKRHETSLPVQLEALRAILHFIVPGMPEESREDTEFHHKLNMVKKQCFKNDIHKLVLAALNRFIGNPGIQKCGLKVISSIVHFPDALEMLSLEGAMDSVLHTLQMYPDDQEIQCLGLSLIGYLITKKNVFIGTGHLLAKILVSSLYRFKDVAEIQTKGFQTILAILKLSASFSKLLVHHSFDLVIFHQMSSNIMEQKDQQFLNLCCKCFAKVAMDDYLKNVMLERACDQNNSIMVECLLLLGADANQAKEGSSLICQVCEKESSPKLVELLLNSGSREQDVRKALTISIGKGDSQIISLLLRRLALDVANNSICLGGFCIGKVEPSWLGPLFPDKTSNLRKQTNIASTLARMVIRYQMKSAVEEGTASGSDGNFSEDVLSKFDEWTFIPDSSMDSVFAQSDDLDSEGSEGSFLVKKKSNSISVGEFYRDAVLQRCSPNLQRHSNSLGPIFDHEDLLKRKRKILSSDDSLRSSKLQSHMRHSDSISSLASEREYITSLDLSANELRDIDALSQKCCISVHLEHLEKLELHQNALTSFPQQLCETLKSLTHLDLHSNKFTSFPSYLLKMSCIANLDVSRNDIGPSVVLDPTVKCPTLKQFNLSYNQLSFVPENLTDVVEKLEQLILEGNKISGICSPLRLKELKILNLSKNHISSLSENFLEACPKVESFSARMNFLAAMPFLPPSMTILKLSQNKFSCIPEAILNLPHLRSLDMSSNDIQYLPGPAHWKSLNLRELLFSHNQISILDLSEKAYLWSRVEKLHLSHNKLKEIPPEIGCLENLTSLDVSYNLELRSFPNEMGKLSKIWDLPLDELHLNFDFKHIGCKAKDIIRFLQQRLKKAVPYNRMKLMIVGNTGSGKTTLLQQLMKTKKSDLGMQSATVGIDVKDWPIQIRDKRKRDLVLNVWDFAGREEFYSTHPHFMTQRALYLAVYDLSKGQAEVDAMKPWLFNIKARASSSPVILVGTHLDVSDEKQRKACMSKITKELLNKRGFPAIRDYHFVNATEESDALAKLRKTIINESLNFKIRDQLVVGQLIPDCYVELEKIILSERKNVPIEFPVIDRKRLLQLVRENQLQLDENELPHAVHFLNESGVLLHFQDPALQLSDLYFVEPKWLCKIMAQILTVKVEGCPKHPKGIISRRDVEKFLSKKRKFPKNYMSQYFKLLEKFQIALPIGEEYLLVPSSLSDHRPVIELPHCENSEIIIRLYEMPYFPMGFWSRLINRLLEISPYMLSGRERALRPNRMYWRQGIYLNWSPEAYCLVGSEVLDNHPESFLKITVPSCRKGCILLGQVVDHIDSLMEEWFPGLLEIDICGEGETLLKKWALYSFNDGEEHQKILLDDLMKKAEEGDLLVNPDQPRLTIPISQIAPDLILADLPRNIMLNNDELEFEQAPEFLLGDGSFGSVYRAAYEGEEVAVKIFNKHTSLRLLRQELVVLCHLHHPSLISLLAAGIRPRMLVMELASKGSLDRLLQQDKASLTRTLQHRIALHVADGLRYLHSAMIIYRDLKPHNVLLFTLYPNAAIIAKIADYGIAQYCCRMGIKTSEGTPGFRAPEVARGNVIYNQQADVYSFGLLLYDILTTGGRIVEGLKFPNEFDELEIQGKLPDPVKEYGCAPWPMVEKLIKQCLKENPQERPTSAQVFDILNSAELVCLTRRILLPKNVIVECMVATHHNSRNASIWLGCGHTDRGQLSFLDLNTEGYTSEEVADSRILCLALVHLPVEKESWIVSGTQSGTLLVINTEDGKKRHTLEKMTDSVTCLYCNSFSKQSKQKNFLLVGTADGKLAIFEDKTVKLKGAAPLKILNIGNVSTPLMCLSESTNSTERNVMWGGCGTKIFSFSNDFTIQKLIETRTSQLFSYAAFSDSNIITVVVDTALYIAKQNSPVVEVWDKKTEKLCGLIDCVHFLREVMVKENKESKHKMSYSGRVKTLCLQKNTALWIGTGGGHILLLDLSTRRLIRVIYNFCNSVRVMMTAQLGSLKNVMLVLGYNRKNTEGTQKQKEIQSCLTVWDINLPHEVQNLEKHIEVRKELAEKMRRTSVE
# Sequence of RAF proto-oncogene serine/threonine-protein kinase (Homo sapiens) (P04049 whole entry): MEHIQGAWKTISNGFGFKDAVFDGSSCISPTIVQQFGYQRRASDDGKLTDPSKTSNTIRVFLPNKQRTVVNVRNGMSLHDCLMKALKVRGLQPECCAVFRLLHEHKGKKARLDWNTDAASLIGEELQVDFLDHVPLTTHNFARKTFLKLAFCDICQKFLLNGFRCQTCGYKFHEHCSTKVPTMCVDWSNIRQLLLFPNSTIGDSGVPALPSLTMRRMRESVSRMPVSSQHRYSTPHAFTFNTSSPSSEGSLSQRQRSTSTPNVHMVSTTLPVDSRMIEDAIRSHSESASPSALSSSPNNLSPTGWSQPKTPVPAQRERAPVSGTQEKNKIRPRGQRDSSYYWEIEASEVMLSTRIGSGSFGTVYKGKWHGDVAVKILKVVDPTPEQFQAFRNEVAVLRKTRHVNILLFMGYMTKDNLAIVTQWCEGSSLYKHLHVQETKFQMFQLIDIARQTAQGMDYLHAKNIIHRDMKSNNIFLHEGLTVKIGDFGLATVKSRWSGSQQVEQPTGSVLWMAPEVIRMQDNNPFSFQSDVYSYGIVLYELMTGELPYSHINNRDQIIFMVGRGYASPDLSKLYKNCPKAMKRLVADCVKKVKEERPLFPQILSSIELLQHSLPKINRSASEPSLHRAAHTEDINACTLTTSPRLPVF
# Sequence of Leucine-rich repeat serine/threonine-protein kinase 2 (Homo sapiens), Q5S007 [G2019S] (Q5S007 whole entry G2019S): as the sequence (Q5S007 whole entry) above, with G2019S counted along it
Compound,inhibition [1] [%],inhibition [2] [%],inhibition [3] [%],inhibition [4] [%],inhibition [5] [%],inhibition [6] [%],inhibition [7] [%]
COc1ccc(-c2nn3ncccc3c2-c2ccnc(Nc3cccc(C(F)(F)F)c3)n2)cc1,-0.7,2.1,1.92,2.5,2.68,2.73,-0.13
COc1cc2ncn(-c3cc(OCc4ccccc4S(C)(=O)=O)c(C#N)s3)c2cc1OC,2.83,-0.58,10.8,25.5,83.7,60.4,61.8
Nc1nccc(-c2c(-c3ccc(F)cc3)ncn2CCCN2CCOCC2)n1,2.86,3.35,2.13,1.92,1.82,2.45,2.14
CCOc1nccc2c1nc(-c1nonc1N)n2CC,1.42,-2.37,1.89,3.98,8.96,5.55,11.8
CN(c1ccc(NC(=O)Nc2ccc(OC(F)(F)F)cc2)cc1)c1ccnc(Nc2cccc(S(N)(=O)=O)c2)n1,-4.06,1.26,2.86,4.25,27.6,3.86,17.2
COC(=O)c1ccc2c(c1)C(=Cc1cc(Br)c(O)c(Br)c1)C(=O)N2,42,1.11,2.79,29.1,88.5,58.3,91.7
CCn1c(-c2nonc2N)nc2c(C#CC(C)(C)O)nc(OCCNC)cc21,0.54,2.16,3.06,-2.14,0.49,-0.46,2.51
C[C@@H](Oc1cc(-n2cnc3ccc(OC[C@@H](O)CO)cc32)sc1C(N)=O)c1ccccc1Cl,5.77,1.29,-0.05,3.25,17.3,5.39,28.7
Cc1cc(O)cc(C)c1/C=C/c1cncc(C(=O)N(C)C)c1,-5.4,-1.62,2.21,4.81,7.82,3.29,7.6
COc1cc2ncnc(Nc3ccc4c(cnn4Cc4ccccc4)c3)c2cc1OC,-1.93,0.58,1.32,3.78,14.3,6.86,13.8
COc1cc(/C=N/Nc2ncnc3c2cnn3C(C)C)ccc1O,1.93,1.12,2.71,2.81,7.64,4.77,19.1
c1ccc(Nc2ncc(-c3ccccc3)o2)cc1,0.56,2.02,2.65,1.16,4.27,3.18,8.98
Cc1ccc(O)cc1Nc1ccnc2ccc(S(C)(=O)=O)cc12,9.12,4.59,3.6,4.8,18.7,12.5,48
NC(=O)c1sc(-n2cnc3ccccc32)cc1OCc1ccccc1Br,-0.55,1.39,2.57,1.66,10.8,4.94,19.3
Cc1ccc2c(-c3ccnc(Nc4cccc(C(F)(F)F)c4)n3)c(-c3ccccc3)nn2n1,3.34,2.03,2.78,1.87,7.47,2.59,4.94
Oc1cccc(-c2nc(-c3ccccc3)[nH]c2-c2ccncc2)c1,12.2,-4.12,2.23,4.13,8.56,4.27,8.9
NS(=O)(=O)c1ccc(NC=C2C(=O)Nc3ccc4ncsc4c32)cc1,-1.97,0.1,4.43,23.9,78.8,48.8,59.7
CCCN1CCCC(c2ccc(Nc3nc(Nc4cc(F)ccc4C(N)=O)c4cc[nH]c4n3)c(OC)c2)C1 (stereo unspecified),-4.64,3.05,3.34,86.9,88.3,80.5,83.5
OCc1ccc(-c2nc(-c3ccccn3)c(-c3ccc4c(c3)OCO4)[nH]2)cc1,-7.97,-4.02,2.42,4.19,6.97,5.62,9.65
CN(C)C(=O)O[C@H]1CN[C@H](C#Cc2cc3ncnc(Nc4ccc(OCc5cccc(F)c5)c(Cl)c4)c3s2)C1,5.68,-3.18,1.16,1.64,2.05,4.13,6.83
COc1cccc(-n2nc(C)c3c(N/N=C(\C)c4ccncc4)ncnc32)c1,-2.83,-0.08,0.93,2.29,4.69,2.88,4.64
Cc1nc(-c2ccccc2)n2nc(NCCCN3CCOCC3)ncc12,3.81,1.72,1.58,0.1,5.23,2.23,6.32
C[C@@H](Oc1cc(-n2cnc3ccc(OCC4CCN(C)CC4)cc32)sc1C(N)=O)c1ccccc1C(F)(F)F,1.99,0.42,9.77,6.53,26.4,7.39,31

Compound,inhibition [1] [%],inhibition [2] [%],inhibition [3] [%],inhibition [4] [%],inhibition [5] [%],inhibition [6] [%],inhibition [7] [%]
O=C(Nc1ccc(Oc2ccc3[nH]c(NC(=O)c4ccco4)nc3c2)cc1)Nc1cc(C(F)(F)F)ccc1F,39.9,-2.35,0.94,15.7,15.8,9.87,51.6
Nc1nccc(-c2c(-c3ccc(F)cc3)nn3cc(C(F)(F)F)ccc23)n1,-7.59,0.57,0.46,6.4,7.9,6.54,5.03
COc1cc2ncnc(Nc3ccc(C)c(O)c3)c2cc1OC,-1.36,4.09,2.62,1.75,8.77,4.67,18.3
Cc1ccc(C(=O)NC2CC2)cc1-c1ccc2[nH]ncc2c1,-2.56,-1.84,-0.57,-0.67,2.87,1.11,4.33
NC(=O)c1cccc(Nc2nccc(Nc3cccc(F)c3)n2)c1,-1.43,0.1,2.52,-0.11,10,1.9,18.2
NS(=O)(=O)c1ccc(-c2cc3ccncc3cc2OCc2ccccc2)cc1,1.99,-1.18,1.31,2.38,7.53,1.82,8.17
Cc1ccc(NC(=O)CC2CC2)cc1-c1ccc(C(=O)NCC2CC2)cc1,2.03,-2.97,2.2,2.09,7.62,3.23,6.82
N#Cc1c(NC(=O)c2ccccc2F)sc2c1CCCC2,-0.64,-1.41,-0.41,1.84,1.84,2.14,3.2
Cc1cc(-c2ccccn2)cc(C)c1/C=C/c1cncc(-c2nn[nH]n2)c1,0.84,1.97,2.42,1.5,10.7,3.32,8.55
O=C1Nc2ccc(-c3cccnc3)cc2C1=Cc1cc(Br)c(O)c(Br)c1,21.8,-1.88,4.22,23.2,22.3,47.2,61.3
CCn1c(-c2nonc2N)nc2ccc(F)cc21,0.22,1.39,2.93,4.04,8.92,4.92,4.42
CS(=O)(=O)CCNCc1nc(-c2ccc3ncnc(Nc4ccc(OCc5cccc(C(F)(F)F)c5)cc4)c3c2)cs1,-1.38,0.78,1.16,1.09,6.41,3.12,5.01
Nc1ccc(C#Cc2cncnc2Nc2ccc(OCc3cccc(F)c3)c(Cl)c2)cc1,-1.01,0.78,1.25,2.69,2.94,3.21,3.62
COc1cccc(-n2ncc3c(N/N=C/c4ccc(S(C)(=O)=O)cc4)ncnc32)c1,-5.96,-3.29,1.12,-1.93,-1.56,2.72,6.75
CS(=O)(=O)Nc1cccc(-c2ccc3c(NC(=O)C4CC4)n[nH]c3c2)c1,16.5,4.95,0.25,1.1,5.23,2.67,5.19
CN(C)CCCn1c(-c2nonc2N)nc2cnccc21,1.81,4.22,1.99,3.63,2.14,2.04,2.51
Cc1ccc2c(-c3ccnc(Nc4ccc5c(c4)OCCO5)n3)c(-c3ccc(C(F)(F)F)cc3)nn2n1,1.48,-0.63,-0.5,2.01,2.22,2.87,3.58
Cc1ccc(Nc2ccnc(Nc3cccc(C(N)=O)c3)n2)cc1O,4.38,-2.94,6.55,0.74,9.44,2.08,26.1
Cc1cc(Cl)cc2c1NC(=O)C2=NNc1ccc(S(N)(=O)=O)cc1,3.57,3.1,1.43,0.71,2.23,1.78,4.5
N#Cc1cccc(Nc2nccc(-c3cnn4ncccc34)n2)c1,0.47,4.11,15.1,4.57,19.8,7.72,40.4
CN(C)C(=O)O[C@@H]1CN[C@@H](C#Cc2cc3ncnc(Nc4ccc(OCc5cccc(F)c5)c(Cl)c4)c3s2)C1,,2.83,0.5,0.07,0.34,1.22,4.14
CN(C)c1cc2c(Nc3ccc4c(cnn4Cc4ccccc4)c3)ncnc2cn1,7.17,3.11,1.57,3.31,9.07,3.44,8.03
NS(=O)(=O)c1ccc(N/N=C2\C(=O)Nc3ccc(Cl)cc32)cc1,-2.46,1.38,1.48,3.85,14.7,10.2,49.5

Compound,inhibition [1] [%],inhibition [2] [%],inhibition [3] [%],inhibition [4] [%],inhibition [5] [%],inhibition [6] [%],inhibition [7] [%]
NS(=O)(=O)c1ccc(Nc2cc(-c3cccc(O)c3)n[nH]2)cc1,-1.78,0.88,2.85,6.39,12.4,6.39,17.1
CN1CCN(C(=O)c2ccc(NC(=O)Nc3ccc(N(C)c4ccnc(Nc5ccc(CS(C)(=O)=O)cc5)n4)cc3)cc2)CC1,-0.88,0.32,0.52,13.7,21.2,15.2,50.9
NS(=O)(=O)c1cccc(Nc2cc(-c3ccc(F)cc3)n[nH]2)c1,-8.3,-1.86,1.25,4.6,10.5,5.16,12.2
c1ccc(Cc2nc3ccc(Nc4ncnc5ccccc45)cc3[nH]2)cc1,8.44,-1.86,1.52,0.2,4.18,3.52,9.17
ON=C1CCc2cc(-c3nc(C4CCNCC4)[nH]c3-c3ccncc3)ccc21,10.2,4,-0.27,1.51,2.68,0.74,4.07
COC(=O)c1cncc(/C=C/c2c(C)cc(O)cc2C)c1,-7.11,-4.61,1.8,1.53,6.87,2.83,9.71
NS(=O)(=O)c1cccc(-c2cc3ccncc3cc2OCc2ccccc2)c1,0.71,1.17,2.26,4.42,8.85,4.16,8.74
COc1ccc2ncnc(Nc3ccc(OCc4ccccc4)cc3)c2c1,,3.13,0.86,1.61,4.95,2.19,13.1
CCS(=O)(=O)c1ccc(OC)c(Nc2ncc(-c3cccc(OC)c3)o2)c1,-3.45,-4.04,2.08,5.57,20.2,7.7,42.6
CCS(=O)(=O)c1ccc(OC)c(Nc2nccc(N(C)c3ccc4c(C)n[nH]c4c3)n2)c1,3.08,1.47,1.99,5.36,22.5,8.48,27.3
Nc1nccc(C#Cc2cncnc2Nc2ccc(OCc3cccc(F)c3)c(Cl)c2)n1,-0.28,0.44,2.48,7.72,11.1,8.54,14
COc1cccc(-n2ncc3c(N/N=C/c4ccc(C)cc4)ncnc32)c1,0.4,2.16,4.05,10.2,18.8,11.3,27.9
Cc1ccc2c(c1)/C(=N/Nc1ccc(S(N)(=O)=O)cc1)C(=O)N2,,2.09,-0.03,6.44,13.1,9.36,46.2
O=C1Nc2ccccc2/C1=C/Nc1ccc2[nH]c(=O)[nH]c2c1,-0.47,2.93,2.88,3.06,14.1,6.22,35
O=S(=O)(CCOCc1ccc(-c2ccc3ncnc(Nc4ccc(OCc5cccc(F)c5)c(Cl)c4)c3c2)o1)c1ccccc1,-1.29,0.22,0.93,4.19,9.06,6.55,10.3
COC(=O)Nc1nc2cc(Oc3ccc(NC(=O)Nc4cccc(Br)c4)cc3)ccc2[nH]1,44.2,1.75,1.23,8.94,13.4,4.67,10.5
COc1cc(Nc2nccc(-c3cnn4ncccc34)n2)cc(OC)c1,10.1,5.71,18.6,18.7,24.4,22.1,62.9
CC(C)c1ccc(Nc2nccc(-c3cnn4ncccc34)n2)cc1,2.26,-2.06,1.84,9.89,17.9,11.6,44.5
[O-][S+]1CCN(Cc2ccc(-c3ccc4ncnc(Nc5ccc(OCc6ccccc6)c(Cl)c5)c4c3)o2)CC1,-0.7,0.32,0.82,1.07,2.89,4.21,4.96
CC(C)c1ccc2c(c1)NC(=O)/C2=N/Nc1ccc(S(N)(=O)=O)cc1,-0.41,0.36,0.49,-0.37,9.75,2.27,11.5
FC(F)(F)c1ccc(-c2nn3ncccc3c2-c2ccnc(Nc3ccc4c(c3)OCCO4)n2)cc1,-0.8,5.37,1.44,4.63,8.46,6.21,10.1
